# The panel holds about 83,000 compounds, 20% with a hit somewhere; the sample as a whole holds those more often.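 Each cell line was grown in a 96-well plate and treated with one concentration of compound for 48 hours. Values below 10 were considered active.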 Active and inactive are the calls of the source.
# Test system: MDA-MB-435 melanoma
# Experiment: NCI-60 one-dose screen, 48 h (100 = growth as untreated, 0 = no growth, -100 = all killed)
# Settings: 10 µM unless noted
row,Compound,growth
1,CCOP1(=O)CC(C)=C(Cl)C(P(=O)(O)O)C1 (stereo not given),107% (inactive)
2,O=Nc1c(-c2c(O)[nH]c3cc(Br)ccc23)[nH]c2ccccc12,31.4% (inactive)
3,C=CCNC(=S)NNc1ccc([N+](=O)[O-])cn1,95.7% (inactive)
4,CCOC(=O)NNc1[nH]c(-c2ccc(OC)cc2)cc1C#N,85% (inactive)
5,C=CCC(CCC(CC=C)C(=O)OCC)C(=O)OCC (stereo not given),104% (inactive)
6,O=C(CCl)NC1c2ccccc2Oc2ccccc21,62.7% (inactive)
7,O=C(N/N=C\c1ccc(Cl)cc1)C(=O)N/N=C\c1ccc(Cl)cc1,108% (inactive)
8,C=C(NC(=O)[C@H](C(C)C)N(C)c1cccc2[nH]ccc12)C(=O)OC,102% (inactive)
9,COc1ccc(C2=NN(C(=O)c3cc(-c4ccc(C)cc4)nc4ccccc34)C(c3cc(-c4ccccc4)nn3-c3ccccc3)C2)cc1 (stereo not given),102% (inactive)
10,COc1ccc(C(=O)N2N=C(c3ccc(Br)cc3)CC2c2cn(-c3ccccc3)nc2-c2ccccc2)cc1 (stereo not given),48.6% (inactive)
11,CC(=O)O.[In],102% (inactive)
12,COc1ccc(NC(=O)/C=C(C)/C=C/C=C(C)/C=C/C2=C(C)CCCC2(C)C)cc1,95.7% (inactive)
13,CCOC(=O)CCCCCCCCC(=O)OCC,112% (inactive)
14,COC(=O)C(N)CC(C)C (stereo not given),106% (inactive)
15,O=C(/C=C1\C(=O)N(Cc2ccc([N+](=O)[O-])cc2)c2ccccc21)c1ccc(OCCN2CCCCC2)cc1,22.5% (inactive)
16,Cc1ccc2c(O)c(O)cc(NC(C)CCCN)c2n1 (stereo not given),114% (inactive)
17,N/C(=N\O)c1ccncc1,100% (inactive)
18,COc1cc(/C=C/C(=O)c2ccc(F)cc2)ccc1OCCCCOc1cc2c(cc1OC)C(=O)N1CCCC1C=N2 (stereo not given),-71% (active)
19,COc1cc(-c2cc3cnccc3c3nc(N)c4ccncc4c23)cc(OC)c1OC,4.6% (active)
20,CC[n+]1c(C)ccc2cc(C)ccc21,118% (inactive)

row,Compound,growth
1,O=C(/C=C/c1ccc(Br)cc1)c1ccccc1,87.6% (inactive)
2,CCN(CC)CCNc1ncnc2c1cnn2-c1ccc(Cl)cc1,-34.8% (active)
3,C/C(=C\c1ccc2ccccc2c1)[N+](=O)[O-],51.8% (inactive)
4,Oc1ccccc1/C=N/N=C/c1c(O)ccc2ccccc12,108% (inactive)
5,CC(=O)CC(=O)OC/C=C(/C)CCC=C(C)C,114% (inactive)
6,COc1cccc2c1nc1cccc(OC)c1[n+]2[O-],98.4% (inactive)
7,COc1ccc(/C=C2\SC(=O)N(Cc3cc(=O)oc4ccc(OC)cc34)C2=O)cc1,100% (inactive)
8,CCCCCSc1ccc2nc(NC(=O)OCC)sc2c1,-47% (active)
9,CCNc1nnc(COc2ccc(CNC(=O)CCCC/C=C/C(C)C)cc2OC)o1,104% (inactive)
10,CCCCCCCCCCN1CC2CCCCC2C1 (stereo not given),91.3% (inactive)
11,CCCCCCCCCCCCCCCC[n+]1cccc(C#N)c1,73.3% (inactive)
12,Nc1nc2c(c3ncncc13)C(c1cccc(C(F)(F)F)c1)Cc1ncncc1-2 (stereo not given),-24.7% (active)
13,O=P(OCCCl)(OCCCl)C(O)c1ccccc1Cl (stereo not given),102% (inactive)
14,CCCCCCCCCCCCOC(=N)N(C)C,97.4% (inactive)
15,COC(=O)C(C(=O)OC)C(Br)C(Br)C(Br)c1ccccc1 (stereo not given),91.2% (inactive)
16,CCCCCCCCCC(C)NC(=O)CCl (stereo not given),96.3% (inactive)
17,CC1=C(C)C[C@]2(C(=O)O[C@H]3CCCC[C@@H]32)[S@](=O)C1,103% (inactive)
18,CCCCN(CCC)CCCCCCCCCCN1CCCc2ccccc21,85.2% (inactive)
19,CCCCCCCCCC[N+](C)(C)N,91.9% (inactive)
20,COc1ccc(-c2nnc(SCC(=O)Nc3ccc(C(=O)/C=C/c4cc(OC)c(OC)c(OC)c4)cc3)n2-c2ccccc2)cc1OC,-16.1% [100 µM] (active)

# Test system: SW-620 colon
# Experiment: as above
# Settings: 10 µM unless noted
row,Compound,growth
1,CCOP1(=O)CC(C)=C(Cl)C(P(=O)(O)O)C1 (stereo not given),110% (inactive)
2,O=Nc1c(-c2c(O)[nH]c3cc(Br)ccc23)[nH]c2ccccc12,-92.5% (active)
3,C=CCNC(=S)NNc1ccc([N+](=O)[O-])cn1,92% (inactive)
4,CCOC(=O)NNc1[nH]c(-c2ccc(OC)cc2)cc1C#N,107% (inactive)
5,C=CCC(CCC(CC=C)C(=O)OCC)C(=O)OCC (stereo not given),103% (inactive)
6,O=C(CCl)NC1c2ccccc2Oc2ccccc21,57.1% (inactive)
7,O=C(N/N=C\c1ccc(Cl)cc1)C(=O)N/N=C\c1ccc(Cl)cc1,113% (inactive)
8,C=C(NC(=O)[C@H](C(C)C)N(C)c1cccc2[nH]ccc12)C(=O)OC,110% (inactive)
9,COc1ccc(C2=NN(C(=O)c3cc(-c4ccc(C)cc4)nc4ccccc34)C(c3cc(-c4ccccc4)nn3-c3ccccc3)C2)cc1 (stereo not given),96.7% (inactive)
10,COc1ccc(C(=O)N2N=C(c3ccc(Br)cc3)CC2c2cn(-c3ccccc3)nc2-c2ccccc2)cc1 (stereo not given),29.6% (inactive)
11,CC(=O)O.[In],106% (inactive)
12,COc1ccc(NC(=O)/C=C(C)/C=C/C=C(C)/C=C/C2=C(C)CCCC2(C)C)cc1,69.3% (inactive)
13,CCOC(=O)CCCCCCCCC(=O)OCC,107% (inactive)
14,COC(=O)C(N)CC(C)C (stereo not given),103% (inactive)
15,O=C(/C=C1\C(=O)N(Cc2ccc([N+](=O)[O-])cc2)c2ccccc21)c1ccc(OCCN2CCCCC2)cc1,-78.7% (active)
16,Cc1ccc2c(O)c(O)cc(NC(C)CCCN)c2n1 (stereo not given),73.2% (inactive)
17,N/C(=N\O)c1ccncc1,105% (inactive)
18,COc1cc(/C=C/C(=O)c2ccc(F)cc2)ccc1OCCCCOc1cc2c(cc1OC)C(=O)N1CCCC1C=N2 (stereo not given),-59% (active)
19,COc1cc(-c2cc3cnccc3c3nc(N)c4ccncc4c23)cc(OC)c1OC,46.8% (inactive)
20,CC[n+]1c(C)ccc2cc(C)ccc21,99.5% (inactive)

row,Compound,growth
1,O=C(/C=C/c1ccc(Br)cc1)c1ccccc1,65.6% (inactive)
2,CCN(CC)CCNc1ncnc2c1cnn2-c1ccc(Cl)cc1,63% (inactive)
3,C/C(=C\c1ccc2ccccc2c1)[N+](=O)[O-],-33.8% (active)
4,Oc1ccccc1/C=N/N=C/c1c(O)ccc2ccccc12,95% (inactive)
5,CC(=O)CC(=O)OC/C=C(/C)CCC=C(C)C,105% (inactive)
6,COc1cccc2c1nc1cccc(OC)c1[n+]2[O-],50% (inactive)
7,COc1ccc(/C=C2\SC(=O)N(Cc3cc(=O)oc4ccc(OC)cc34)C2=O)cc1,106% (inactive)
8,CCCCCSc1ccc2nc(NC(=O)OCC)sc2c1,19.6% (inactive)
9,CCNc1nnc(COc2ccc(CNC(=O)CCCC/C=C/C(C)C)cc2OC)o1,110% (inactive)
10,CCCCCCCCCCN1CC2CCCCC2C1 (stereo not given),74.2% (inactive)
11,CCCCCCCCCCCCCCCC[n+]1cccc(C#N)c1,35.6% (inactive)
12,Nc1nc2c(c3ncncc13)C(c1cccc(C(F)(F)F)c1)Cc1ncncc1-2 (stereo not given),28.9% (inactive)
13,O=P(OCCCl)(OCCCl)C(O)c1ccccc1Cl (stereo not given),111% (inactive)
14,CCCCCCCCCCCCOC(=N)N(C)C,98.8% (inactive)
15,COC(=O)C(C(=O)OC)C(Br)C(Br)C(Br)c1ccccc1 (stereo not given),18.6% (inactive)
16,CCCCCCCCCC(C)NC(=O)CCl (stereo not given),103% (inactive)
17,CC1=C(C)C[C@]2(C(=O)O[C@H]3CCCC[C@@H]32)[S@](=O)C1,110% (inactive)
18,CCCCN(CCC)CCCCCCCCCCN1CCCc2ccccc21,43.9% (inactive)
19,CCCCCCCCCC[N+](C)(C)N,102% (inactive)
20,COc1ccc(-c2nnc(SCC(=O)Nc3ccc(C(=O)/C=C/c4cc(OC)c(OC)c(OC)c4)cc3)n2-c2ccccc2)cc1OC,12.2% [100 µM] (inactive)

# From PubChem BioAssay (NCI)
